KAT2A inh: blocks human GCN5L2 histone acetyltransferase | Q92830 | GCN5L2 HAT assay, ThioGlo1 CoA-SH fluorescence | Potency, µM (series often up to 58.9 µM), for the others: at the top dose activity change, negative = inhibition, most hits filed as inhibitors | 390,000 compounds, 0.21% hits | AID 504327
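Free CoA generated was detected with ThioGlo1 (50uM) fluorescence at Ex340nm/Em540nm, read immediately and after 20 min at room temperature. Enzyme, 20 nM in HEPES pH 7.5 buffer, saw compounds 15 min before adding 75uM H3(1-25) peptide and 70uM acetyl-CoA.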
PLK1 PBD block: inhibitors of human PLK1 polo-box domain binding; P53350; Plk1 PBD binding of FITC phosphopeptide, fluorescence polarization; Potency, µM, without a hit: max response, negative = inhibition, actives largely listed as inhibitors; 360,000 compounds, 2.8% hits; AID 720504; further: series mostly up to about 57 µM; nearly all actives have a fitted effect of over 65% in size
Target sequence (P53350 whole entry, looked up, the tested form may be a part): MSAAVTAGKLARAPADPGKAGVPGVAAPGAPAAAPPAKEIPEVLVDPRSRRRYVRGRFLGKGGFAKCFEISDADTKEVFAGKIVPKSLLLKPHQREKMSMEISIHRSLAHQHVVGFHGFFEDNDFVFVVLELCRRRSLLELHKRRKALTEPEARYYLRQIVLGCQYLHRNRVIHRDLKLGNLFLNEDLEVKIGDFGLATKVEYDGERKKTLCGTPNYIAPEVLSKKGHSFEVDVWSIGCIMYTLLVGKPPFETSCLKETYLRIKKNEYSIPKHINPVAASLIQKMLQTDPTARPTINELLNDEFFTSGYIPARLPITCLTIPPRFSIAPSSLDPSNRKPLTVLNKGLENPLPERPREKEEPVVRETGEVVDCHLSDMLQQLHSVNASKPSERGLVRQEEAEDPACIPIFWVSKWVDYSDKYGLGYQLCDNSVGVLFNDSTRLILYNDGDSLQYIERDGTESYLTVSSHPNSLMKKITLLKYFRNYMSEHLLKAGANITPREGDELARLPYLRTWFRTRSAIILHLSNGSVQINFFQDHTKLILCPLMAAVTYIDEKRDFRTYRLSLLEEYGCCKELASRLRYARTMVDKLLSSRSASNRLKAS
12-LOX inh: inhibitors of human 12S-lipoxygenase ALOX12 | P18054 | purified 12hLO, xylenol orange hydroperoxide absorbance | Potency, µM (series often up to 108 µM), inactives show at the highest dose activity change, negative = inhibition, usual class: inhibitors | 580,000 compounds, 1.1% hits
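Purified human 12hLO at 150 nM in 25 mM Hepes, 0.01% Triton X-100, pH 7.0, preincubated 15 min at room temperature with compound. Reaction started with 40 uM arachidonic acid, 30 min at room temperature. Hydroperoxide measured by Fe-xylenol orange, 573/405 nm absorbance ratio.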
VDR inh: inhibitors of human vitamin D receptor | P11473 | VDR-SRC2-3 peptide fluorescence polarization, 2 h | Potency, µM, for inactives: max response, negative = inhibition, actives largely listed as inhibitors | 400,000 compounds, 0.93% hits | AID 504847
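Signal is fluorescence polarization, reporting how far test compounds block the interaction of VDR with the SRC2-3 coregulator peptide after a 2 h room-temperature incubation.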
An asterisk follows results filed as active; ? = inconclusive; · = not tested or not shown. Most compounds without a hit are left out; they make up all but 3% or so of the library. The call rests on the fitted dose curve; in most records, active means well fitted curve in the direction sought with a large enough effect; inconclusive means small, poorly fitted or top-dose-only effect, or another doubt; inactive means no such curve, though single readings can be large; an effect the other way counts as inactive or inconclusive. On the % scale 0 is the no-effect control and ±100 the full control effect; potency means the concentration at half of the fitted maximal effect.

SMILES	KAT2A inh	PLK1 PBD block	12-LOX inh	VDR inh
Cn1nc([N+](=O)[O-])nc1Sc1cccc2cccnc12	-6.3%	16.8µM*	-25.5%	-19.3%
CC(=O)N1CCN(c2ccc(NC(=O)c3ccc(OCc4ccccc4)cc3)cc2)CC1	-4.4%	15µM*	-2.2%	28.2µM*
O=C(CCNc1ccccc1)c1cccc([N+](=O)[O-])c1	-10.5%	?	-10.2%	89.1µM*
CC(Oc1cc2oc(=O)c3c(c2cc1Cl)CCC3)C(=O)NCCCN1CCOCC1 (stereo unspecified)	-5.8%	0.1%	14.4%	-16.3%
COc1ccc(Cc2c(-c3ccc(F)cc3)nc3ccc(Cl)cn23)c(C)c1	·	-5.8%	28.2µM*	·
O=C(/C=C/c1cccc([N+](=O)[O-])c1)c1ccc([N+](=O)[O-])o1	·	5.32µM*	-4.9%	2.82µM*
O=C(Nc1ccncc1)c1ccccc1F	11.1%	26.7µM*	0.6%	-6.2%
CCn1cc(C(=O)NC2CC3CCC2C3)c(=O)c2ccc(C)nc21 (stereo unspecified)	0.5%	·	·	·
Cc1ccc(Sc2ccc(/C=C3/C(=O)NN(c4ccccc4)C3=O)o2)cc1	-21.3%	5.97µM*	?	?
Fc1ccc(C2=NN(c3ccccc3)C(c3ccco3)C2)cc1 (stereo unspecified)	-3.1%	-4.1%	?	-20.7%
O=C(C=Cc1ccc2c(c1)OCO2)C=Cc1ccc2c(c1)OCO2	·	-4.3%	?	·
COC(=O)C(C)OC(=O)c1c[nH]c2cc(Br)c(Br)cc12 (stereo unspecified)	·	·	-26.8%	·
CCC(c1nnc(SCC(=O)NCCc2ccc(Cl)cc2Cl)o1)N(C)C (stereo unspecified)	-5.7%	26.7µM*	0.0%	-14.0%
c1ccc(-c2cc(-c3ccccc3)[o+]c(-c3ccccc3)c2)cc1	·	·	15.8µM*	·
CC(C)c1ccc(S(=O)(=O)N2CCN(C(C)C(=O)N3CCCC3)CC2)cc1 (stereo unspecified)	-1.8%	-7.7%	-6.7%	3.7%
O=C(CSc1nc2ccccc2s1)Nc1cc(C(F)(F)F)ccc1Cl	·	·	-1.8%	·
COc1ccc(-c2nn3c(COc4ccccc4)nnc3s2)cc1OC	-7.1%	?	0.0%	-3.4%
Cc1nn(CCNC(=O)Cn2cc(C)c(=O)[nH]c2=O)c(C)c1Cl	·	·	-0.9%	·
Cc1[nH]c2ccccc2c1CCCO	3.2%	-10.2%	0.0%	0.2%
CCOC(=O)/C(C#N)=C1/C=Nc2ccccc2N1	?	-1.2%	?	6.6%
CC1=C[C@@H](CNC(=O)[C@@H]2CCCC[C@@H]2C(=O)O)[C@H](C(C)C)C[C@H]1Cc1nc2ccccc2[nH]1	·	·	48.4%	·
CC(=O)N1c2ccc(S(=O)(=O)NCC3CCC(C(=O)N4CCCC(C)C4)CC3)cc2CC1C (stereo unspecified)	-3.2%	21.2µM*	21.7%	?
CNC(=O)C1CCN(S(=O)(=O)c2c(C)noc2/C=C/N(C)C)CC1	3.0%	26.7µM*	8.6%	?
COc1cccc(NCc2cc(=O)n3[nH]c(-c4ccc(C)cc4)nc3n2)c1	·	·	39.8µM*	·
COc1ccc2cc(C(=O)C3CCCN(C(=O)c4cnn(C(C)C)c4)C3)ccc2c1 (stereo unspecified)	-7.4%	23.8µM*	0.0%	?
SMILES	KAT2A inh	PLK1 PBD block	12-LOX inh	VDR inh
CCn1c(C(=O)NCCc2ccc(S(N)(=O)=O)cc2)cc2sc(Cl)cc21	-0.8%	·	-19.3%	-8.6%
O=C(NC(=S)Nc1ccc(N2CCOCC2)cc1)c1ccc2c(c1)OCCO2	-3.6%	8.44µM*	?	?
CC(C)CC(=O)Nc1nnc(CCc2ccccc2)s1	-5.8%	3.7%	-11.7%	-7.3%
COc1ccc2c(c1)CCN=C2C[C@H]1CN(C(=O)c2ccc(C#N)cc2)CC[C@H]1CC(=O)O	·	·	63.1µM*	·
CC(CNC(=O)c1cc2ccccc2oc1=O)N(C)c1ccccc1 (stereo unspecified)	·	·	-27.9%	·
CC(=O)Nc1ccc(SC[C@H](C)CN2CC[C@H](O)CCC2=O)cc1	-5.2%	18.9µM*	-29.9%	?
O=C(CSc1nc(-c2ccccc2F)nc2cc(=O)[nH]n12)N1CCCc2ccccc21	·	·	-58.0%	·
Cc1ccc(C(=O)NN=C(C(C)C)C(C)C)cc1C	·	·	28.6%	·
CS(=O)(=O)Oc1ccc2c(=O)c(-c3ccccc3)coc2c1	·	·	-55.2%	·
CCc1ccc2oc(C(=O)N3CCC(Cc4ccccc4)CC3)cc(=O)c2c1	·	·	-57.9%	·
Cc1ccc2nc(-c3cccc(Br)c3)c(Cc3cccc(F)c3)n2c1	·	·	1.6%	·

Source: PubChem (National Center for Advancing Translational Sciences (NCATS))
